Test results reported in the supplement of paper PMC11732987, “Enantioselective OTUD7B fragment discovery through chemoproteomics screening and high-throughput optimisation” (Communications Chemistry, 2025).

What was measured:
Assay in all cases: log2 ratio of Biotin-Ahx-Ub-VS probe labelling (fragment/DMSO); higher = less target engagement (more negative = stronger competition), active = hit call of the paper (q ≤ 0.05, log2 ratio ≤ -1)
Conditions in all cases: compound concentration: 200 uM; treatment time: 3 h
USP42 = biological target: T1, USP42 (UniProt Q9H9J4)
T1 sequence (whole entry): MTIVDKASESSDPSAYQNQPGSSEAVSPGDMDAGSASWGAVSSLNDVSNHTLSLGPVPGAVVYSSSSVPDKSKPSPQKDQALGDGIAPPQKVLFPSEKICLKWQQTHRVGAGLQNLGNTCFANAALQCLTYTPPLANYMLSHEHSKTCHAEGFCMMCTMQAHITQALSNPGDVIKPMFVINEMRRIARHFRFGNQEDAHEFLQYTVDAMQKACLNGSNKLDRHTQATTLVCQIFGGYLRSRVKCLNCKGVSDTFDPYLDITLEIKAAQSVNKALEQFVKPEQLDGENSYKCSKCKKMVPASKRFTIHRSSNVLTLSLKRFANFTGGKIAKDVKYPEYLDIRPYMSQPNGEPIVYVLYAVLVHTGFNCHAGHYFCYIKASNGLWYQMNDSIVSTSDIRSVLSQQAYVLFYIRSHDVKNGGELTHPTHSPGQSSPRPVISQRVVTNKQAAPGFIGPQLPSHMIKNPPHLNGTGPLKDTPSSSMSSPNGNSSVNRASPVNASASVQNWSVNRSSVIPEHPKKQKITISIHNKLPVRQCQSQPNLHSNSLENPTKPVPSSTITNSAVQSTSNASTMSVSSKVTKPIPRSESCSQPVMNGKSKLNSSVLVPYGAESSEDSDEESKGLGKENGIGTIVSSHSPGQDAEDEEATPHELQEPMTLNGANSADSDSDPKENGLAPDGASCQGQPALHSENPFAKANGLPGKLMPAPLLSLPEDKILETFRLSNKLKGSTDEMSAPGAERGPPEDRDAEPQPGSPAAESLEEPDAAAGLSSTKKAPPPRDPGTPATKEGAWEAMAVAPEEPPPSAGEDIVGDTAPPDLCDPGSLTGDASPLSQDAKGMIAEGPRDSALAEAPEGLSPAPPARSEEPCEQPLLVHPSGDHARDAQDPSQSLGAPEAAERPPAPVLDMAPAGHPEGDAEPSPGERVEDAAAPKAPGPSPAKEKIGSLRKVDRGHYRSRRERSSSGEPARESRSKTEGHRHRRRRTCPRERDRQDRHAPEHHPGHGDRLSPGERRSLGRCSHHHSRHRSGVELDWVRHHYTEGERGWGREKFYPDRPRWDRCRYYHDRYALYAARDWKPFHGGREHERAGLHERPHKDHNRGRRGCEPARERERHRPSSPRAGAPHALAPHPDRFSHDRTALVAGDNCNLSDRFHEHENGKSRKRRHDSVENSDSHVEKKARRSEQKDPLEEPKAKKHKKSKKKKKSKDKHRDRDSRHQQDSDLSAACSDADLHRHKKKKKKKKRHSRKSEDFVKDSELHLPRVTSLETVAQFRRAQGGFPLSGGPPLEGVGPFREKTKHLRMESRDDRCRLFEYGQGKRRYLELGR
Method in brief: (§1)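 Using Biotin-Ahx-Ub-VS at 0.5 µM final for 1 h, DUBs were labelled in HEK293T lysate (495 µg per sample) that had first been treated in triplicate with fragment at 200 µM or vehicle for 3 h. NeutrAvidin enrichment, LysC and trypsin digestion and diaPASEF LC-MS/MS followed. Spectronaut label-free quantities were global-median-normalised. Values are average log2 fragment/vehicle ratios by unpaired t-test, using proteins with ≥2 unique peptides.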

USP46 = USP46 (UniProt P62068)
Method in brief: as §1

USP47 = biological target: T2, USP47 (UniProt Q96K76)
T2 sequence (whole entry): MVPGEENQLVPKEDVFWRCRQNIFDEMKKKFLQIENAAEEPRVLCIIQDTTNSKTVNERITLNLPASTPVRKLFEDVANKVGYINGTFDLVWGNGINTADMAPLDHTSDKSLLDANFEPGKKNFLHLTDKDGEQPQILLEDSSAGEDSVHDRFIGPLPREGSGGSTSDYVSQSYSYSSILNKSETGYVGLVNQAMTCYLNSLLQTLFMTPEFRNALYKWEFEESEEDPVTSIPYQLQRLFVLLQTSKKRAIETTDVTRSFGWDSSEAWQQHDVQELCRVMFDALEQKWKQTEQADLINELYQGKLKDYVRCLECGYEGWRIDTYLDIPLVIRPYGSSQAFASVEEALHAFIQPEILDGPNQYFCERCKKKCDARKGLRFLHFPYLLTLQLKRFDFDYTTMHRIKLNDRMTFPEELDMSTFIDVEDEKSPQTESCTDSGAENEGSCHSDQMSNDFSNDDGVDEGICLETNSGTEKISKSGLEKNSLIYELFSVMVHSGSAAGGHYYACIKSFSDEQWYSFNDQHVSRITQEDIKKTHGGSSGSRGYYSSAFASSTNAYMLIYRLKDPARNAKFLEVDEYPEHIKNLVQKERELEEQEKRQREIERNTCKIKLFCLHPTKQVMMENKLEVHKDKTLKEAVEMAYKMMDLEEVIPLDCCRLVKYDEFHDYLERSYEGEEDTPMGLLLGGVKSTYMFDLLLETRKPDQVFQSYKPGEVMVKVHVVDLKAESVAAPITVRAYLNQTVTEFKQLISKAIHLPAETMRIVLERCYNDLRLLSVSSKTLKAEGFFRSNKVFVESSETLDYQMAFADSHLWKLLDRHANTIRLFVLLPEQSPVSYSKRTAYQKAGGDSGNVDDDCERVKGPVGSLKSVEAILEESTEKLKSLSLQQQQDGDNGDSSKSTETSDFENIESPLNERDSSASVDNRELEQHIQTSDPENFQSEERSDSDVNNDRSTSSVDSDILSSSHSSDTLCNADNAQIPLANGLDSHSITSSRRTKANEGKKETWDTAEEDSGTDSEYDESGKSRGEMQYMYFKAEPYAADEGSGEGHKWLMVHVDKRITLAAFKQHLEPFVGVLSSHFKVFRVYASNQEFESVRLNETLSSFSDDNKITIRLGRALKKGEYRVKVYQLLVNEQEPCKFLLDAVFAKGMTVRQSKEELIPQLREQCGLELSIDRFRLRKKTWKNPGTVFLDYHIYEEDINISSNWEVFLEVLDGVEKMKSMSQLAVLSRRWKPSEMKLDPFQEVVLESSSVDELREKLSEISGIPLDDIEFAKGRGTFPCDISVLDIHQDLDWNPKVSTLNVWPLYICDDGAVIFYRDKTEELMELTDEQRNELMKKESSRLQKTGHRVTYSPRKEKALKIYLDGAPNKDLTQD
Method in brief: as §1

USP48 = biological target: T3, USP48 (UniProt Q86UV5)
T3 sequence (whole entry): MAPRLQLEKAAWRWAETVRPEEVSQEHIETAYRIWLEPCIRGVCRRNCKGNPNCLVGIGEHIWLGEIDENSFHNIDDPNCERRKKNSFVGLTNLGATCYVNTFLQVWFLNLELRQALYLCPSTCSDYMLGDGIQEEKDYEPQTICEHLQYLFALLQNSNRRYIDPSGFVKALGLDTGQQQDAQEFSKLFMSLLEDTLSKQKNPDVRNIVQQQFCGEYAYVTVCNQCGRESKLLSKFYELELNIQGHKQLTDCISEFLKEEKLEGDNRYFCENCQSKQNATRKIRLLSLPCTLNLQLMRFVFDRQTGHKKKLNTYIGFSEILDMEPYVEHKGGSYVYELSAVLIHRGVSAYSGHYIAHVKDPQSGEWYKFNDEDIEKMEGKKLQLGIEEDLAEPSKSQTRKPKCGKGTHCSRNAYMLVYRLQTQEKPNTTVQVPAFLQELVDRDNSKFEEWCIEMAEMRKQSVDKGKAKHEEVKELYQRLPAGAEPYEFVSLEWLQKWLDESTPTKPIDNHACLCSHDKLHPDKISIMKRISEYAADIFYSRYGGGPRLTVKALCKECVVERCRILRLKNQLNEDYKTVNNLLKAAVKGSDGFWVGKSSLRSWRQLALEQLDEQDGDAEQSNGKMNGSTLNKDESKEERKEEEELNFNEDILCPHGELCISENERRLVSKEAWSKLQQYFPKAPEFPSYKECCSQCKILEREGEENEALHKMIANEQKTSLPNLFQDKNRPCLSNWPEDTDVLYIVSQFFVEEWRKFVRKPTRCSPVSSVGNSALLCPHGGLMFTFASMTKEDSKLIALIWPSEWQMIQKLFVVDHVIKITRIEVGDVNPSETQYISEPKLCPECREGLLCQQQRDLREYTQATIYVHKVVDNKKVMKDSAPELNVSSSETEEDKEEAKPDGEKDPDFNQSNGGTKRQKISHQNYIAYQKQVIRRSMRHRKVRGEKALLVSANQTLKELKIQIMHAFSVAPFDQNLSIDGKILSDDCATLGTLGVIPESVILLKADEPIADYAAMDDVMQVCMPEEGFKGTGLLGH
Method in brief: as §1

USP5 = biological target: T4, USP5 (UniProt P45974)
T4 sequence (whole entry): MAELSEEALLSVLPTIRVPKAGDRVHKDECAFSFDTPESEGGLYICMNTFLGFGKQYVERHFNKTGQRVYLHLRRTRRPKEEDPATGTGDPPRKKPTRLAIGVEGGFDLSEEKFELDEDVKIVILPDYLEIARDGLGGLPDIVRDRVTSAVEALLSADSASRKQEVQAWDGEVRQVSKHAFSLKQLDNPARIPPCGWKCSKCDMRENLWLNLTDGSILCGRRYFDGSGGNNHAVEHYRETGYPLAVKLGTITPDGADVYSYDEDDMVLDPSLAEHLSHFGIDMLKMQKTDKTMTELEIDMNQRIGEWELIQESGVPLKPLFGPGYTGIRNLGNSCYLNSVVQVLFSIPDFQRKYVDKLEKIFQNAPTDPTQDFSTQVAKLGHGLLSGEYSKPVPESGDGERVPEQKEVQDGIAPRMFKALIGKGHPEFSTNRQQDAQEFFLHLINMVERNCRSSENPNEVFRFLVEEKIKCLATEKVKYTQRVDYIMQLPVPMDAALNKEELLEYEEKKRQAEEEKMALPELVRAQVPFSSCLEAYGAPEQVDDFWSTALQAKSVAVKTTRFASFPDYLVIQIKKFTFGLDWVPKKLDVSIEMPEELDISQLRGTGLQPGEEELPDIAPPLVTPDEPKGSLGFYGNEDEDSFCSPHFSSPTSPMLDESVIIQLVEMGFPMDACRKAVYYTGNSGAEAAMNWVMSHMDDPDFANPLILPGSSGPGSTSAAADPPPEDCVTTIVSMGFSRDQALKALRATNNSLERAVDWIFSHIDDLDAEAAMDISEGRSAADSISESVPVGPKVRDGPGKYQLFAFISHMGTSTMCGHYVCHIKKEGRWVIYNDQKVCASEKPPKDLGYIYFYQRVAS
Method in brief: as §1

USP54 = USP54 (UniProt Q70EL1)
Method in brief: as §1

USP7 = USP7 (UniProt Q93009)
Method in brief: as §1

USP8 = biological target: T5, USP8 (UniProt P40818)
T5 sequence (whole entry): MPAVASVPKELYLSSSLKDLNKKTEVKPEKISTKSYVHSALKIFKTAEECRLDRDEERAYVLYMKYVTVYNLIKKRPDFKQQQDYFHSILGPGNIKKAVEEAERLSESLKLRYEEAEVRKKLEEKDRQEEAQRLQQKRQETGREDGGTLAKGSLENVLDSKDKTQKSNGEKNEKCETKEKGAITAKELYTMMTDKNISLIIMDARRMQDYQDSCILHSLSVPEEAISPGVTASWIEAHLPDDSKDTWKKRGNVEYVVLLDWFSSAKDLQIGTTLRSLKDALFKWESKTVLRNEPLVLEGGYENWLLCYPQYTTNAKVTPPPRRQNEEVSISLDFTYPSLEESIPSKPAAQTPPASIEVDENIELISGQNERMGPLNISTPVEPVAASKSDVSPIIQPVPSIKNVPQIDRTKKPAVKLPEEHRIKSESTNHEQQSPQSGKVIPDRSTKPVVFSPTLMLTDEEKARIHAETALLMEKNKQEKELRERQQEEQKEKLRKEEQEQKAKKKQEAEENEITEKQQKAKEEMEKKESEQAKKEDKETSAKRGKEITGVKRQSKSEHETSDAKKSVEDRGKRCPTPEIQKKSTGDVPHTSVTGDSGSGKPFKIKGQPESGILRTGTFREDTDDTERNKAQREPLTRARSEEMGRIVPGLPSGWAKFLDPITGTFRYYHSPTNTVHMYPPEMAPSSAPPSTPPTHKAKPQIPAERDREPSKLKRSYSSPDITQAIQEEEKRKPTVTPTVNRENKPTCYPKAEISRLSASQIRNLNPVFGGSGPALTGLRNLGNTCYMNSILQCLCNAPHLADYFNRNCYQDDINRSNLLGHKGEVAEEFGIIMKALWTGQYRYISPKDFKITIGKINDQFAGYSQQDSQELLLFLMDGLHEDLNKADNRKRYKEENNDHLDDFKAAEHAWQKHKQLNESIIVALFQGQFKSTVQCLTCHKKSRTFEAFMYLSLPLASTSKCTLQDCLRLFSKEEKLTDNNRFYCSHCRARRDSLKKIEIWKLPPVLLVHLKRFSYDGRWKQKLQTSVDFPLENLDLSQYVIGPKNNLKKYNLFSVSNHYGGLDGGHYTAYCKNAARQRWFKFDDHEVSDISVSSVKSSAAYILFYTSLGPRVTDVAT
Method in brief: as §1

Measured: log2 ratio of Biotin-Ahx-Ub-VS probe labelling

Chain of USP7 (Q93009 whole entry, looked up): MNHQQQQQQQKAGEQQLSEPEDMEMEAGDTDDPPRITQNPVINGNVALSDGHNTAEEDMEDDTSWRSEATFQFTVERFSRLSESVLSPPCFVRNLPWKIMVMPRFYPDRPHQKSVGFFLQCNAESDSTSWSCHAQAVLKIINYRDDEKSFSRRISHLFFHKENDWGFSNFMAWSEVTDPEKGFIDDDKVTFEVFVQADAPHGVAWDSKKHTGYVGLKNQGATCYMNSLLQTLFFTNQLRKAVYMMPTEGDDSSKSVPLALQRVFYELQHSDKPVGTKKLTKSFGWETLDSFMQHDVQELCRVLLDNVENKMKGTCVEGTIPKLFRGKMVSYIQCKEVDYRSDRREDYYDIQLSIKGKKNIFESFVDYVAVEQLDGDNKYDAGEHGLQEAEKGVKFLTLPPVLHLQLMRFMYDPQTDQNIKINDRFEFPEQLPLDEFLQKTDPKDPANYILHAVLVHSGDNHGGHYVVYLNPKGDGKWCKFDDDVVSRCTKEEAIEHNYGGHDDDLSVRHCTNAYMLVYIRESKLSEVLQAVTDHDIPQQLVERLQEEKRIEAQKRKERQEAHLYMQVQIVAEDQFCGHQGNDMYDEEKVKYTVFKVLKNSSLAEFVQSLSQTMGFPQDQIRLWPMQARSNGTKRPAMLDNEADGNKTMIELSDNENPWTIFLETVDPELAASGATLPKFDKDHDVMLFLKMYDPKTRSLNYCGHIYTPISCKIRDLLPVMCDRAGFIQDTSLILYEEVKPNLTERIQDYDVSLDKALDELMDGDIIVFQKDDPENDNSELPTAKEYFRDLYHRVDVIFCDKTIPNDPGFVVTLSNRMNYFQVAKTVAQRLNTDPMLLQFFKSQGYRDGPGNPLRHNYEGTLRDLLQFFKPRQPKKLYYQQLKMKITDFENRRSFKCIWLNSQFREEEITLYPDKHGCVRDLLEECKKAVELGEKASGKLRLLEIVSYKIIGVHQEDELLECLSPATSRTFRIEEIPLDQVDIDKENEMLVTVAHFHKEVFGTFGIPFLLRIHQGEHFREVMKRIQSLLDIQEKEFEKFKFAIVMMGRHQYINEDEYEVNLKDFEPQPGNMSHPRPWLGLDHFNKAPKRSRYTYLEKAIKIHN
Chain of USP54 (Q70EL1 whole entry): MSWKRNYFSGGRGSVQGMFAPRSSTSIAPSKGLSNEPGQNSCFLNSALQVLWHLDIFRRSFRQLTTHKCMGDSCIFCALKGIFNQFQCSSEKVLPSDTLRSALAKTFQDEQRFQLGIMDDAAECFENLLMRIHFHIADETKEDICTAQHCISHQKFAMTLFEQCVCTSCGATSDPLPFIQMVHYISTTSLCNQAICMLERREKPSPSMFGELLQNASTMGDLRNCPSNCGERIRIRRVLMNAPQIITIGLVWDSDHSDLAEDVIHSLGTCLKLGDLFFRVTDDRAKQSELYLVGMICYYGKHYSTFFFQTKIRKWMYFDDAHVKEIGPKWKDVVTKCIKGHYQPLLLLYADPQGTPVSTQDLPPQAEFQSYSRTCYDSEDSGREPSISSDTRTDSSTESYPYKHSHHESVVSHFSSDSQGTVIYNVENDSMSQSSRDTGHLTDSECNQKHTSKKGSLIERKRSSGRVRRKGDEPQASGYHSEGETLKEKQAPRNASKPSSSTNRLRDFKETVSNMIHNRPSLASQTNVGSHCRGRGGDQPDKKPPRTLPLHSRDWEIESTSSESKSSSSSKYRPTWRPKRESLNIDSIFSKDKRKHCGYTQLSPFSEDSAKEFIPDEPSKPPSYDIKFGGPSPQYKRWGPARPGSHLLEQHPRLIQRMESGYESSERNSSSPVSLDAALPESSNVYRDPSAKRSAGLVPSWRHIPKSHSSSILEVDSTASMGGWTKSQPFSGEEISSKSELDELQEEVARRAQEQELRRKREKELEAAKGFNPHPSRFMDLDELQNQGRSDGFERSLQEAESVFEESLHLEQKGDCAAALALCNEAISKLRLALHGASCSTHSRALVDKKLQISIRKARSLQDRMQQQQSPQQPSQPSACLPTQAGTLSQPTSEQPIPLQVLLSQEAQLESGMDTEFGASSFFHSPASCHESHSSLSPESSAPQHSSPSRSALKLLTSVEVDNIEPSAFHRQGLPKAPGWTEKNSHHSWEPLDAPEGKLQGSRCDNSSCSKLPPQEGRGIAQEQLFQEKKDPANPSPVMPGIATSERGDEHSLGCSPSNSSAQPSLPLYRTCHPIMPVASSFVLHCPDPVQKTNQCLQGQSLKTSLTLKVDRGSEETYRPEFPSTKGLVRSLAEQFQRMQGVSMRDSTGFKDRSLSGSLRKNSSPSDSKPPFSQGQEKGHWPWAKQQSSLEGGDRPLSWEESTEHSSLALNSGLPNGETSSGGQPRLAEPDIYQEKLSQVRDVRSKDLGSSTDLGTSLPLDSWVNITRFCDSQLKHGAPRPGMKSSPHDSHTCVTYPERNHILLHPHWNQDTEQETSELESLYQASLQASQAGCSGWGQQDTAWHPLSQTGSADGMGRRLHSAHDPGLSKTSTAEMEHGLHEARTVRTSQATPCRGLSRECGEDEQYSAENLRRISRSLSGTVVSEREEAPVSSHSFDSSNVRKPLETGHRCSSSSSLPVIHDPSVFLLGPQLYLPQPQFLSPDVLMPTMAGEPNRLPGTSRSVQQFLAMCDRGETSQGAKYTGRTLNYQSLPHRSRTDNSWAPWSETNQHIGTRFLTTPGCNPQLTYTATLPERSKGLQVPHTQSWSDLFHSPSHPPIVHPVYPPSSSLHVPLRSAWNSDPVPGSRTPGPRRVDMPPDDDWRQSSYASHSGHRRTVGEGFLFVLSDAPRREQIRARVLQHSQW
Chain of USP46 (P62068 whole entry): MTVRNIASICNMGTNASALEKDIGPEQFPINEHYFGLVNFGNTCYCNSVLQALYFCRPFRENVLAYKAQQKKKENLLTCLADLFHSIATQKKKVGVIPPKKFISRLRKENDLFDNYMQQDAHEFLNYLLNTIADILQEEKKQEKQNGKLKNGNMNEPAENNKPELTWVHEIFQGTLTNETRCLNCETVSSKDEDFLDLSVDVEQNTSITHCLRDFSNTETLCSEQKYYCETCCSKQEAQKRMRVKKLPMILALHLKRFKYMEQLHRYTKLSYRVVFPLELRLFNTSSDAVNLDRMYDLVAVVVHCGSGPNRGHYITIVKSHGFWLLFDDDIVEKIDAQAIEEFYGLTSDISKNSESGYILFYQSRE

Cc1noc(N2CCN(C(=O)CCl)CC2)n1.Cl
inactive: USP42 0.0551 | USP46 -0.0466 | USP47 -0.329 | USP48 0.0849 | USP5 0.492 | USP54 0.167 | USP7 -0.27 | USP8 -0.307
